Assay outcomes deposited in PubChem BioAssay by several laboratories.
Jurkat NFkB inh: inhibitors of induced NF-kB luciferase reporter, primary screen, TCR NF-kB activation inhibitor project, cell-based, luminescence, uHTS. Jurkat, PMA/ionomycin-induced NF-kB luciferase reporter. inhibition, % at 4 µM. AID 435003, 2010. 0.53% of 330,000 active; in the data active = inhibition above about 50%
CSC inhib: cancer stem cell viability inhibitors, primary screen, luminescence. 1.1% of 300,000 active. cancer stem cell-like cells viability. AID 2717, 2010. inhibition, % at 7.5 µM; in the data active = inhibition above about 75%; tested in HMLE shEcad cells
Beta cell apopt: inhibitors of cytokine-induced beta cell apoptosis, primary screen, luminescence | 0.8% of 300,000 active | protection from apoptosis, % (no concentration beside the values) | INS-1E cytokine-induced death, ATP luminescence, 48 h; percent of positive-control rescue, neutral wells zero | AID 435005, 2010;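 active = Every replicate reaches about 75%, or at least half do and their mean reaches it too, limit read from the data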;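 note: 0% = cytokine-treated negative control wells and 100% = positive control rescue; higher means more ATP so stronger rescue from cytokine killing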
Gli-Sufu antag: Gli-Sufu pathway antagonists, primary screen, luciferase luminescence, Sufu-KO-LIGHT cells, uHTS; Sufu-KO-LIGHT fibroblasts, Gli luciferase reporter luminescence; inhibition, % at 5 µM; 0.74% of 340,000 active; AID 588413, 2011;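 active = inhibition above about 55%, limit read from the data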;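 note: 0% = DMSO-treated cells and 100% = wells with medium but no cells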
697 NFkB inh: inhibitors of PMA/ionomycin-induced NF-kB reporter, 697 cells, primary screen, B-cell NF-kB inhibitor project, cell-based, luminescence, uHTS; 697 B-cell NF-kB luciferase reporter, 16 h; inhibition, % at 4 µM; 0.33% of 330,000 active; AID 435022, 2010; in the data active = inhibition above about 35%
Mdm2 MdmX PPI: inhibitors of human Mdm2-MdmX association, primary screen, cell-based, luminescence, split luciferase, SaOS-2, uHTS. Protein Mdm4 (Homo sapiens) + E3 ubiquitin-protein ligase Mdm2 (Homo sapiens), …. SaOS-2 split-luciferase Mdm2/MdmX complementation. inhibition, % at 8 µM. 3% of 330,000 active;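 active = inhibition of at least 50% at 8 µM in the primary screen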
Target sequence (O15151 whole entry, looked up): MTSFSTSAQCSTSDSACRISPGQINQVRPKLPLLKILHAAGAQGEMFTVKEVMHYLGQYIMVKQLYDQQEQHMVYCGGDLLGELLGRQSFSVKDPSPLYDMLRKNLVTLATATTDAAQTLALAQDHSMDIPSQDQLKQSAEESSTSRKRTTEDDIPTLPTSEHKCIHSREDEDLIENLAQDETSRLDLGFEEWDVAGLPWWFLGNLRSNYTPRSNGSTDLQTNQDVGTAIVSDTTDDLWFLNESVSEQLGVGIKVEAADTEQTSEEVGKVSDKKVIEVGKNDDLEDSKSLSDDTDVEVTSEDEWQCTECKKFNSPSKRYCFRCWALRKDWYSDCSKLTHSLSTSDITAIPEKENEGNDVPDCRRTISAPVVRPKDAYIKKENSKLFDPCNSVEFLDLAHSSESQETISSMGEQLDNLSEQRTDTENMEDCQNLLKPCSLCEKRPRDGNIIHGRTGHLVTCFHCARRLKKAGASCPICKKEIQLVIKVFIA
Target sequence (Q00987 whole entry, looked up): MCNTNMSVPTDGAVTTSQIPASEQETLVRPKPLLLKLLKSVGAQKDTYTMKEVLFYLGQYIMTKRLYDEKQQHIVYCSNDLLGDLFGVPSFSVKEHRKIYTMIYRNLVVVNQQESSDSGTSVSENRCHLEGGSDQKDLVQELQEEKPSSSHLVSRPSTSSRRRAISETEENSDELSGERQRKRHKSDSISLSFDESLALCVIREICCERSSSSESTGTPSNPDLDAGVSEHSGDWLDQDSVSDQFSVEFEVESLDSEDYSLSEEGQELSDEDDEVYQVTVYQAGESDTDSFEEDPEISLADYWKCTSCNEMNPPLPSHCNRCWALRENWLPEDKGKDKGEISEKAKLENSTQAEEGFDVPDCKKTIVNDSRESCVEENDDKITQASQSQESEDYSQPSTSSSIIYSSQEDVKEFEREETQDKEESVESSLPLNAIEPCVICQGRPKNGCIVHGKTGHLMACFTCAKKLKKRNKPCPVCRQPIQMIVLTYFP
Mdm2-MdmX conf: Mdm2-MdmX complex disruptors, retested hits, confirmation, luminescence, single concentration. shares compounds with Mdm2 MdmX PPI. Mdm2-MdmX binding, luminescent assay. 55% of 10,000 active. inhibition, % at 8 µM; in the data active = inhibition above about 40%
FLuc counter: full-length luciferase signal inhibition, confirmation, counter-screen for Mdm2/MdmX interaction inhibitor project, cell-based, single concentration, SaOS-2; shares compounds with Mdm2 MdmX PPI; AID 504607, 2011; 77% of 6,200 active; inhibition, % at 8 µM; SaOS-2 full-length luciferase counterscreen, luminescence;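 active = mean inhibition at 8 µM reaching about 37%, which flags the compound as non-specific, limit read from the data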;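 note: p53-null SaOS-2 cells with luciferase driven by a doxycycline-inducible promoter; compound on cells about two nights before reading with doxycycline added after day one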
* hit, by the source's call; · = not tested or not shown. A selection: hits, their analogues and other compounds. The true share with any hit is near 4.5%.

SMILES	Jurkat NFkB inh	CSC inhib	Beta cell apopt	Gli-Sufu antag	697 NFkB inh	Mdm2 MdmX PPI	Mdm2-MdmX conf	FLuc counter
CN(C)CCCNS(=O)(=O)c1ccc(N2CCC(c3ccc(Cl)cc3)=N2)cc1	22.5	112.3*	11.9	·	-15.1	100.5*	99.5*	2.3
O=C(CCNC(=O)C1CCN(S(=O)(=O)c2ccccc2)CC1)Nc1ccccc1	-4.4	9.2	·	31.8	14.6	10.4	·	·
CCC(C)Sc1ccc(-c2nc3ccc(C)cn3c2NCc2ccccc2)cc1OC (stereo not given)	-35.2	-12.7	96.8*	19.9	-86.8	97.4*	57.0*	39.2*
CCOc1c(Br)cc(CNc2ccc3c(c2)OCCO3)cc1OC	45.9	-0.3	16.9	-9.1	-28.9	71.1*	58.1*	57.4*
O=[N+]([O-])c1cc([N+](=O)[O-])c(Oc2cncc(Cl)c2)cc1NC1CCCCCCC1	-43.8	38.8	5.3	-3.6	-32.7	74.3*	39.6	83.2*
Cc1cc(C)nc(NC(=O)c2ccc3c(c2)OCO3)c1	-19.4	0.5	·	·	-19.8	-4.5	·	·
O=C(NCCS(=O)(=O)N1CCCCC1)c1ccc2c(c1)OCO2	-7.0	-10.4	·	-5.9	-2.7	-6.2	·	·
COc1ccc(S(=O)Cc2ccc(C(=O)NC3CC3)o2)cc1 (stereo not given)	-14.0	17.3	-6.8	4.0	-5.4	16.3	·	·
CCOC(=O)N1CCN(C(=O)CCN2C(=O)/C(=C\c3cccc(OC)c3)SC2=S)CC1	20.7	·	-26.1	36.1	11.5	60.1*	38.1	45.7*
NS(=O)(=O)c1ccc(N2N=C(c3ccccc3)CC2c2ccccc2)cc1 (stereo not given)	4.2	41.6	5.7	8.0	-4.4	11.7	·	·
COc1ccccc1N1CCN(c2ccc3cc(S(=O)(=O)N4CCCCC4)ccc3n2)CC1	13.4	·	29.3	30.2	-34.2	50.8*	6.4	·
CCOC(=O)CN1CCC(c2cc(-c3ccc(Cl)cc3)n[nH]2)CC1	-12.2	3.5	-3.4	42.2	-19.1	-4.2	·	·
COc1ccc2nc(C)cc(N/N=C/c3cccc(OC)c3O)c2c1	-22.5	0.6	29.0	19.0	1.3	100.3*	14.6	·
CCOC(=O)Cn1nc(NC(=O)COc2ccc(F)cc2)cc1C	-12.6	-3.2	3.5	-1.7	8.6	-0.3	·	·
CCc1ccc(N(CC(=O)Nc2nc3ccc(C)cc3s2)S(=O)(=O)c2c(C)noc2C)cc1	-3.3	106.4*	·	-0.9	-23.3	60.3*	11.5	·
COC(=O)N1C(=O)[C@@](c2ccccc2)(C2CCCCC2)N1C(=O)OC	-7.6	31.7	-3.1	21.0	-19.5	66.0*	44.6*	49.5*
CCN1C(=O)[C@H]2[C@H]3CN=C(SCc4ccc(Cl)cc4)N3[C@@](Cc3ccccc3)(C(=O)OC)[C@H]2C1=O	·	·	·	8.3	-18.7	48.4	·	·
COc1ccc(/C=N/NC(=O)c2cccnc2)cc1COc1ccc([N+](=O)[O-])cc1	47.8	40.6	7.5	-10.1	-18.4	51.5*	37.5	81.2*
CCC(C)NC(=S)Nc1ccc2nc(N3CCN(CC)CC3)cc(C)c2c1 (stereo not given)	19.5	41.9	-1.0	10.5	-31.5	51.7*	36.1	60.6*
CC(C)[C@@H](NC(=O)C1CCC(CNC(=O)[C@H](Cc2ccccc2)NC(=O)OC(C)(C)C)CC1)C(=O)O (stereo not given in full)	·	-0.4	-3.2	9.6	·	·	·	·
Cc1cc(/C=N/Nc2ncnc(N)c2[N+](=O)[O-])c(C)n1-c1ccccc1	39.0	3.2	16.2	53.7	-50.0	64.7*	70.5*	53.7*
CCCOC(=O)c1ccc(Oc2cn[nH]c2-c2ccc(O)cc2O)cc1	23.3	17.5	-2.8	-0.4	-17.8	11.0	·	·
COc1ccc(C(=O)Nc2cc(C)c3c(=O)oc4ccccc4c3n2)cc1	5.7	-19.5	8.0	6.0	9.8	73.8*	25.1	·
Cc1ccc(S(=O)(=O)c2cc3cc(Br)ccc3oc2=O)cc1	6.9	15.1	-5.8	-0.4	-6.6	18.5	·	·
CCOC(=O)c1cnc2c(-c3ccccc3)c(C)nn2c1N	-24.5	-14.0	-2.6	-36.1	-32.7	-20.6	·	·
